For 23 molecules, Potency results are on record in PubChem BioAssay (Tox21).

“And” between values parts separate entries of the source, which are not always exact repeats. Equal entries are not always repeated. Records with an inconclusive call do not appear. Where a call stands in place of a potency, no number is given. The source made the active and inactive calls. Calls come from the whole dose curve; as a rule, active = well fitted inhibition curve with a large enough effect in the repeat runs; inconclusive = weak or mixed curves; inactive = no such curve, though single readings can be large or run the other way.
Potency is the fitted concentration of half-maximal effect.

The assay deals with Cytochrome P450 2C9 (Homo sapiens) (UniProt P11712). As to the kind of experiment: Cytochrome P450 Family 2 Subfamily C Member 9 (CYP2C9) small molecule antagonists: luciferase reporter qHTS assay (AID 1671198). Note: nearly all actives have a fitted effect of over 50% in size. As to conditions: P450-Glo CYP2C9 enzyme assay, luciferin luminescence; series mostly up to 115 µM. The essentials: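 CYP2C9 activity was measured with a P450-Glo proluciferin substrate. Enzyme–substrate mix was held with compound for 10 min at room temperature, then NADPH regeneration solution was added for 1 h at 37C. Luciferin product was read as luminescence.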
Chain of Cytochrome P450 2C9 (Homo sapiens) (P11712 whole entry, looked up): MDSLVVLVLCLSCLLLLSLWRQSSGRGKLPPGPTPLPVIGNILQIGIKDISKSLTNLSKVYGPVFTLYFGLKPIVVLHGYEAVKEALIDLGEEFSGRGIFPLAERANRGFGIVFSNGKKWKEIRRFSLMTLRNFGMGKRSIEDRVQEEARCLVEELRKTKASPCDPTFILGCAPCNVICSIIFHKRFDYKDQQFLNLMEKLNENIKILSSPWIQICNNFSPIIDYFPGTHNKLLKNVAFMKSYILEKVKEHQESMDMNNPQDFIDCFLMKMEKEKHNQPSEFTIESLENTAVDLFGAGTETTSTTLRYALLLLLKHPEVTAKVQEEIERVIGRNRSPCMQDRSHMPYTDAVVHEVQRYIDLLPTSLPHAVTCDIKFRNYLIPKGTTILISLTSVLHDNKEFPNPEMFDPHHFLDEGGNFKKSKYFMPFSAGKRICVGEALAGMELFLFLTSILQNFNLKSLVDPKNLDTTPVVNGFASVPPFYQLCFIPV
Background: A reporter such as luciferase makes a cellular process visible.
As to `Cc1ccccc1`, the Potency result is “inactive”. For `O=C(Cc1ccccc1)c1ccccc1`, the Potency result was “inactive”.

With `CCCCNC(=O)OCC#CI`, the Potency was 5 µM (active) and 5.03 µM (active).

In the case of `C[N+](C)(C)CCOC(=O)C(O)(c1ccccc1)c1ccccc1`, the Potency result was “inactive”. In the case of `OCC1CO1` (stereo not drawn), the Potency entry was “inactive”.

For the molecule `C#CC(O)(C=CCl)CC` (stereo not drawn), the Potency result is “inactive”. For `C1CS1`, the Potency result was “inactive”. Take `Nc1ccc2c(c1)Cc1ccccc1-2`: the Potency was 15.8 µM (active).

Consider `CCCC[N+](CCCC)(CCCC)CCCC`, for which the Potency entry was “inactive”.

In the case of `Nc1cccc2ccccc12`, the Potency was 35.8 µM (active) and 50.2 µM (active). For `Cc1ccc2c(C)cccc2c1`, the Potency entry was “inactive”. For `CC(C)[C@@H](C(=O)O[C@@H](C#N)c1cccc(Oc2ccccc2)c1)c1ccc(Cl)cc1`, the Potency is 7.21 µM (active) and 12.6 µM (active). For `CCOP(=O)(O)C(N)=O` the value was “inactive”; for `CCCSP(=S)(OCC)Oc1ccc(SC)cc1` (stereo not drawn), 2.52 µM (active); for `Clc1ccccc1`, “inactive”. For `CCC1(C2=NCCN2)Cc2ccccc2O1` (stereo not drawn) the value was “inactive”. On to `O=P(OCC(Br)CBr)(OCC(Br)CBr)OCC(Br)CBr` (stereo not drawn), for which the Potency was 16.1 µM (active) and 16.9 µM (active).

Consider `OC[P+](CO)(CO)CO`, for which the Potency entry was “inactive”. For `CC1(C)CC(=O)CC(C)(C)N1[O]` the value was “inactive”; for `COC1=CC(=O)O[C@@H](/C=C/c2ccc3c(c2)OCO3)C1`, 2.71 µM (active); for `CCc1cnc(C2=NC(C)(C(C)C)C(=O)N2)c(C(=O)O)c1` (stereo not drawn), “inactive”. With `CC(C)(C)CC(C)(C)c1ccc(O)cc1`, the Potency is 22.4 µM (active) and 15.5 µM (active).

Take `CCCCC(CC)COC(=O)c1c(Br)c(Br)c(Br)c(Br)c1C(=O)OCC(CC)CCCC` (stereo not drawn): the Potency result is “inactive”.
